# An excerpt weighted towards active compounds, which were near 0.94% of everything screened.
# SSB-PriA inh = inhibitors of Klebsiella pneumoniae PriA binding to SSB C-terminal tail; AID 1272365; 0.6% of 430,000 active; AlphaScreen SSBct-PriA binding, biotinylated peptide; inhibition, % at 33 µM; in the data active = inhibition mostly above about 37%, no sharp cut-off; inactive = mostly below about 20%
# Vc quorum ag = induces V. cholerae light production without autoinducers; V. cholerae BH1578 lux reporter, luminescence, 6 h; activation, % at 18.7 µM; 0.16% of 350,000 active; in the data active = activation mostly above about 9.7%, no sharp cut-off
# Mtb hypoxia rep = reduces hypoxia-regulated biosensor signal in M. tuberculosis; M. tuberculosis hypoxia-regulated fluorescent reporter, fluorescence; 0.1% of 300,000 active; fluorescence inhibition, % (concentration not given with the values); in the data active = fluorescence inhibition mostly above about 23%, no sharp cut-off; inactive = mostly below about 17%
# MazEF act = MazEF (E. coli) toxin RNase activation. 0.32% of 350,000 active. FAM/BHQ RNA-DNA oligo cleavage fluorescence, 5 h. activation, % at 20 µM. P0AE70; in the data active = activation above about 50%
# Target sequence (P0AE70 whole entry, looked up): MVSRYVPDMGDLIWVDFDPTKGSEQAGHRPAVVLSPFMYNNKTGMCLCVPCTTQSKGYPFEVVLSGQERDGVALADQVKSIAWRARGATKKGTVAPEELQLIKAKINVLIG
# Hits are given with their value; – = inactive; · = not tested or not shown; + = active, no number; ! = repeats disagree.
SMILES,SSB-PriA inh,Vc quorum ag,Mtb hypoxia rep,MazEF act
Oc1ccc(C=Nc2ccc(N3CCOCC3)cc2)c(O)c1,–,–,–,–
c1cncc(-c2nc(NCCCn3ccnc3)c3ccccc3n2)c1,40,–,–,–
Cc1ccccc1Cn1cccc1/C=C1/C(=N)N2C=CSC2=NC1=O,–,·,·,164
Cn1ccc(C(=O)N(Cc2ccccc2)c2nc3ccc(Cl)cc3s2)n1,–,·,·,·
COc1ccc(S(=O)(=O)CC(=O)Nc2nc(-c3ccccn3)cs2)cc1,88,·,·,·
Cc1cc(Nc2ccccc2)c2c([N+](=O)[O-])ccc(C)c2n1,60,–,–,–
O=C(c1ccccc1)N1CCCc2cc(NS(=O)(=O)CCOc3ccccc3)ccc21,35.0,·,·,·
O=C(CCl)N(c1ccc(Cl)cc1)c1c[nH]c2ccccc12,–,–,35.5,–
O=[N+]([O-])c1cc(O)c2ncccc2c1,84,·,–,–
COc1ccc2nc(SC)c(C#N)cc2c1,–,–,–,–
O=C(CSc1ccc(-c2ccccn2)nn1)Nc1ccccc1F,84,·,·,·
O=C(Nc1cccc(Cl)c1)c1cc(N=Nc2ccc([N+](=O)[O-])cc2Cl)ccc1O,–,–,70,–
CCCN1CCCc2cc(CCNS(=O)(=O)c3cc(Cl)ccc3OC)ccc21,56,·,·,·
OCc1cnc(SCc2cccc3ccccc23)n1C1CCCC1,–,·,·,·
COc1ccccc1N1CCN(/N=C/C=C/c2ccccc2[N+](=O)[O-])CC1,+,–,·,–
O=C(Nc1cccc(C(F)(F)F)c1)N1CCOC2(CCOCC2)C1,–,·,·,·
O=C(CSc1nccn1-c1cccc(C(=O)NCc2ccco2)c1)Nc1ccc(Cl)cc1F,37,·,·,·
Cc1cccc(OCc2n[nH]c(=S)n2-c2ccccc2)c1,–,–,–,–
CCOc1ccc(S(=O)(=O)N2CCCC(c3nnc(Cc4ccc(F)cc4)o3)C2)cc1 (stereo not drawn),–,·,·,·
COc1ccccc1CNC(=O)Cn1c(C)cc(C)c(-c2nc(-c3cccc(Cl)c3)no2)c1=O,–,·,·,·
Cc1nn(C(=O)c2ccccc2-c2ccc(C(F)(F)F)cc2)c(C)c1Sc1ccccc1[N+](=O)[O-],–,·,·,·
Cc1oncc1C(=O)NCC1(Sc2ccccc2)CCOCC1,–,·,·,·
Cc1nnc(NC(=O)CSc2ccc(-c3ccccn3)nn2)s1,56,·,68,·
O=S(=O)(Cc1ccco1)C1CCN(S(=O)(=O)c2ccccc2C(F)(F)F)CC1,–,·,·,·
Cc1ccc2nc(NCCc3ccc(Cl)cc3)c3nncn3c2c1,–,–,–,80
SMILES,SSB-PriA inh,Vc quorum ag,Mtb hypoxia rep,MazEF act
Cc1nc(Nc2ccc(NC(=O)c3cccc(Cl)c3)cc2)cc(-n2ccnc2)n1,–,·,·,·
O=C(c1cc(=O)[nH]cn1)N1CCc2ccccc2C1,–,·,·,·
CCN1C(=O)/C(=C/C=C2/Sc3ccccc3N2CCO)SC1=S,–,236,–,–
CC1CCC2C(C)C(=O)OC3OC4(C)CCC1C32OO4 (stereo not drawn),–,–,81,–
CCOC(=O)CSc1nc2ccc(C)cc2cc1C#N,–,–,–,296
O=S(=O)(Cc1ccco1)C1CCN(S(=O)(=O)CCCOc2ccccc2)CC1,87,·,·,·
O=C(c1ccccc1Cl)N1CCN(c2ccc(-n3cccn3)nn2)CC1,–,·,·,·
O=[N+]([O-])c1ccc(Sc2nnnn2-c2ccccc2)c(Cl)c1,45.1,–,–,–
O=[N+]([O-])c1cc(Cl)cc(/C=N/NC(=S)Nc2ccc(S(=O)(=O)N3CCOCC3)cc2)c1O,·,–,·,–
O=C(Nc1nnc(-c2ccc(Cl)cc2Cl)s1)c1ccccc1I,–,·,·,·
O=C(NCc1cccnc1)N(c1ccccc1)c1ccccc1,37,·,·,·
COc1ccc(-c2cc3c(SCc4cccc(C(F)(F)F)c4)nccn3n2)cc1,–,·,·,·
O=C(O)c1ccccc1Nc1ccc([N+](=O)[O-])c2nonc12,57!,–,–,–
Cc1cnc(C(=O)OCC(=O)Nc2cccc3ccccc23)cn1,–,–,26.1,–
CCCCCc1cc(=O)oc2c(C(CCN(CC)CC)c3ccc(N(C)C)cc3)c(OC)cc(OC)c12 (stereo not drawn),67,–,–,–
CCCOC(=O)C[N+](C)(C)CCOC1CC2CCC1(C)C2(C)C (stereo not drawn),–,–,–,–
NS(=O)(=O)c1ccc(NC(=O)CSc2nc(-c3cccc([N+](=O)[O-])c3)cs2)cc1,–,·,·,·
CC(=O)Oc1oc(-c2ccccc2)nc1C=Nc1ccc(N(C)C)cc1,–,–,–,–
Cc1ccc(S(=O)(=O)N2CCC(C(=O)OCCOc3cccc(C)c3)CC2)cc1,–,–,–,–
O=C(CCCn1nc(-c2ccc(F)cc2)ccc1=O)Nc1ccccc1C(F)(F)F,–,·,·,·
N#Cc1nc(-c2cccs2)oc1NCc1ccc2c(c1)OCO2,48,–,·,–
CCc1cccc2sc(N(CCCn3ccnc3)C(=O)c3ccco3)nc12,109.9,·,·,·
CCc1nc2sc3c(c2c(=O)o1)CCCC3,69,–,–,–
CCOC(=O)c1ccc(NC(=O)Cn2ncc(Cl)c(Cl)c2=O)cc1,–,–,36,–
O=S(=O)(c1ccc(Cl)cc1)N1CCN=C1SCc1cccc(Cl)c1,101,–,–,–
SMILES,SSB-PriA inh,Vc quorum ag,Mtb hypoxia rep,MazEF act
Cc1cc2cc(CNC(=S)NC3CCCCC3)ccc2[nH]1,–,–,–,–
O=C(c1cc(-c2ccc3c(c2)OCO3)on1)N1CCN(c2ccccc2)CC1,–,–,–,–
O=c1c2sc3ccccc3c2nc(SCc2ccccc2Cl)n1CCc1c[nH]c2ccccc12,–,·,·,·
COc1ccccc1CCNC(=O)CC1CSc2nccc(=O)n21 (stereo not drawn),–,·,·,·
COc1ccc(C)cc1NC(=O)Cn1c(=O)n(Cc2ccc(F)cc2)c(=O)c2nccnc21,–,·,·,·
CCOc1ccc2[nH]c(SCC(=O)OC)c([N+](=O)[O-])c2c1,–,–,–,–
CS(=O)(=O)N1CCN(c2ccc(-c3ccco3)nn2)CC1,–,·,·,·
COc1ccc(Oc2cnc(N)nc2-c2ccc(OC)cc2O)cc1,–,·,·,·
Cc1ccc(-n2ccnc2N2CCN(C(=O)c3c(F)cccc3F)CC2)cc1,78.1,·,·,·
CC1=CC2=NC(=O)/C(=C\c3ccc(-c4cccc(Cl)c4)o3)C(=N)N2O1,–,–,–,83.6
Cc1nc2cc(C)c(C)cc2s1,–,–,–,–
O=C(CN1C(=O)c2ccccc2C1=O)Nc1nc(-c2ccccc2)c(-c2ccccc2)s1,–,·,·,·
CCOC(=O)c1ccccc1NC(=O)CSc1nccn1Cc1ccc2c(c1)OCO2,43,·,·,·
CN1CCN(C(=O)c2cc(-c3cccs3)n(CC(=O)Nc3ccc(F)cc3F)n2)CC1,–,·,·,·
Cc1cc(C)cc(-n2ccnc2SCC(=O)Nc2ccc(F)cc2F)c1,47,·,·,·
Cc1c(Cl)ccc2sc(N(CCCn3ccnc3)C(=O)c3ccco3)nc12,69.3,·,·,·
CC(=O)N1CCN(c2ccc(N=Cc3c(O)n(Cc4ccccc4)c(=O)[nH]c3=O)cc2)CC1,–,–,–,77
Cc1cccc(C(=O)N=c2c(C#N)cc3c(=O)n4cccc(C)c4nc3n2Cc2ccco2)c1,–,–,–,54!
COc1ccc(Nc2nc(NN)nc(Nc3ccc(OC)cc3)n2)cc1,100,–,–,–
Cc1[nH]c2ccccc2c1C(=O)CSc1nccc(=O)[nH]1,–,–,–,–
COc1ccc(NC(=S)Nc2ccc(N)c([N+](=O)[O-])c2)cc1,39,–,·,–
O=C(OCCCOC(=O)c1ccc([N+](=O)[O-])o1)c1ccc([N+](=O)[O-])o1,–,–,71,–
CC(C)OC(=O)c1nnn(-c2nonc2N)c1CN1CCc2ccccc2C1,–,–,–,–
CCOc1ccc(C=c2sc3nc(-c4ccco4)nn3c2=O)cc1OCC,–,·,·,·
